Results as given in PubChem BioAssay (NCI).
Compounds without any hit were thinned out: in the full panel of roughly 83,000, 20% have a hit.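 Cells were grown in 96-well plates and exposed to the test compound at a single concentration for 48 hours; results are reported as percent growth, with values below 10 considered active.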 Values without a mark were called inactive. The source made the active and inactive calls.

Columns and labels:
Experiment in all cases: NCI-60 one-dose screen, 48 h (100 = growth as untreated, 0 = no growth, -100 = all killed)
Conditions in all cases: 10 µM unless noted
SK-MEL-2 melanoma = tested on: SK-MEL-2 melanoma
EKVX NSCLC = tested on: EKVX NSCLC
SN12C renal = tested on: SN12C renal
UO-31 renal = tested on: UO-31 renal
TK-10 renal = tested on: TK-10 renal
ACHN renal = tested on: ACHN renal
CAKI-1 renal = tested on: CAKI-1 renal
A498 renal = tested on: A498 renal
CCRF-CEM leukemia = tested on: CCRF-CEM leukemia
MOLT-4 leukemia = tested on: MOLT-4 leukemia
SR leukemia = tested on: SR leukemia
RPMI-8226 leukemia = tested on: RPMI-8226 leukemia
OVCAR-8 ovarian = tested on: OVCAR-8 ovarian
OVCAR-5 ovarian = tested on: OVCAR-5 ovarian
OVCAR-4 ovarian = tested on: OVCAR-4 ovarian
SK-OV-3 ovarian = tested on: SK-OV-3 ovarian
IGROV1 ovarian = tested on: IGROV1 ovarian
OVCAR-3 ovarian = tested on: OVCAR-3 ovarian
HS 578T breast = tested on: HS 578T breast
NCI/ADR-RES ovarian = tested on: NCI/ADR-RES ovarian

SMILES	growth (SK-MEL-2 melanoma)	growth (EKVX NSCLC)	growth (SN12C renal)	growth (UO-31 renal)	growth (TK-10 renal)	growth (ACHN renal)	growth (CAKI-1 renal)	growth (A498 renal)	growth (CCRF-CEM leukemia)	growth (MOLT-4 leukemia)	growth (SR leukemia)	growth (RPMI-8226 leukemia)	growth (OVCAR-8 ovarian)	growth (OVCAR-5 ovarian)	growth (OVCAR-4 ovarian)	growth (SK-OV-3 ovarian)	growth (IGROV1 ovarian)	growth (OVCAR-3 ovarian)	growth (HS 578T breast)	growth (NCI/ADR-RES ovarian)
CCOC(=O)C(=CCC(C)C)C(=O)OCC	113%	112%	90.5%	78.5%	121%	103%	99.4%	76.2%	108%	98.1%	119%	99%	109%	95.8%	95.2%	98.5%	104%	99.5%	98.6%	93.8%
N#Cc1c(-c2cccc(F)c2)cc(-c2cccnc2)[nH]c1=O	110%	106%	96.4%	90.2%	106%	101%	95.9%	116%	104%	99.7%	91.3%	98.8%	100%	98.9%	113%	99.6%	110%	108%	104%	105%
O=C1/C(=C/c2ccc(F)c(F)c2)CN(C(=O)C(Cl)Cl)C/C1=C\c1ccc(F)c(F)c1	-53.4% (active)	-93.7% (active)	-75.3% (active)	-97.9% (active)	-94.6% (active)	-100% (active)	-92.1% (active)	-96.8% (active)	-3.13% (active)	-21% (active)	-21.2% (active)	-31.4% (active)	-95.4% (active)	-72.6% (active)	-67.1% (active)	-35% (active)	-84.5% (active)	-97% (active)	-38.5% (active)	-18% (active)
COc1ccc(/C=C/C(=O)c2cc3c(N)c(C(=O)Nc4ccccc4Cl)sc3nc2C)cc1	30.6%	66.8%	53.8%	-10.2% (active)	20.4%	10.2%	31.9%	30.9%	58.9%	36.2%	53.1%	53%	40.3%	79%	-13% (active)	58.5%	26.9%	21.1%	10.3%	42.9%
CN1CCN(c2ccc(/C=C/C(=O)c3ccc(O)cc3)cc2)CC1	102%	83.7%	94.1%	85.3%	122%	105%	98.9%	82.9%	102%	95%	101%	102%	95.9%	98.1%	89.5%	105%	105%	106%	95.7%	99.9%
COc1ccc(Nc2ncnc3ccc(-c4cncc(NS(C)(=O)=O)c4)cc23)cc1Cl	-4.48% (active)	67.3%	38%	50.1%	18.2%	80.4%	79.8%	7.85% (active)	6.14% (active)	-27.6% (active)	11.2%	24.9%	46.2%	45.1%	57.5%	21.6%	3.39% (active)	15.2%	-3.14% (active)	86%
CCN(CC)CC#CCOC(=O)[C@]1(C)CCC[C@]2(C)c3ccc(C(C)C)cc3CC[C@@H]12	98.6%	86.6%	83.8%	65%	102%	92.1%	94.5%	82.9%	4.53% (active)	82.9%	79.3%	21.3%	94.2%	93.5%	71.3%	89.2%	86.2%	90.6%	90.2%	84.5%
O=C(CCCOc1ccc(Br)cc1)Nc1ncc(Cc2ccc(F)cc2)s1	93.3%	77%	82.7%	62.6%	86.5%	72.9%	37%	76.7%	64.4%	73.8%	22.6%	77.6%	91.5%	79.4%	68.7%	81.7%	78.5%	81%	74.3%	73.6%
CCCCC(NC(=O)CN1C(=O)/C(=C/C(C)=C/c2ccccc2)SC1=S)C(=O)O (stereo not given)	113%	98.6%	95.5%	82.9%	104%	97.2%	89.2%	68%	105%	118%	115%	115%	102%	101%	101%	105%	102%	112%	102%	98%
Cc1ccc(NC(=O)c2sc3nc(C)c(C(=O)c4ccccc4)cc3c2N)cc1	93.8%	72.4%	95.8%	89.4%	99.5%	92.8%	76.1%	4.97% (active)	94.3%	104%	45.2%	90.1%	94.6%	97.6%	89.3%	45.8%	95%	94.8%	75.9%	95.2%
Clc1ccc2c(c1)N(c1ncnc3ccc(-c4cnc5[nH]ccc5c4)cc13)CC2	28.3%	26.6%	26.7%	21%	26.2%	28.4%	31.4%	8.49% (active)	21.1%	-6.69% (active)	1.86% (active)	26%	27.9%	39.1%	0.279% (active)	28.3%	-24% (active)	21.5%	1.12% (active)	33.3%
Cc1ccc(S(=O)(=O)Nc2cc(Sc3ccccc3)c(O)c3ccccc23)cc1	81.8%	116%	64.2%	64%	111%	91.5%	73.1%	70%	12.7%	-32.2% (active)	20.8%	28.8%	-0.704% (active)	106%	-99.7% (active)	115%	85%	-5.01% (active)	98.7%	5.05% (active)
CCOC(=O)c1nc2c3ccccc3cnn2c1C(=O)c1ccc(OC)cc1	107%	89.7%	98.5%	79.4%	140%	100%	86.9%	79.9%	91.2%	88.7%	90.6%	95.6%	98.2%	106%	89.4%	81.6%	105%	110%	101%	94.4%
O=C1N=c2ccccc2=C1c1sc(=S)n(C2CC(=O)N(c3ccc(Cl)cc3)C2=O)c1O (stereo not given)	102%	101%	94.9%	68.5%	129%	93.9%	87.6%	114%	83.8%	97.7%	36.5%	103%	98.6%	105%	103%	103%	101%	109%	98.1%	102%
